# Calls of active or inactive are those of the source.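 How the source made its calls, unless noted: active means z-score of at least 1.8 in each of two replicates, scored against plate mean and spread of sample wells; inactive means the rest.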
# Key:
# [1] = system: Aerobactin synthetase IucA (Klebsiella pneumoniae); test: IucA aerobactin synthetase inhibitors, biochemical, Tocris library, absorbance (AID 1345561; call rule not given here;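 further: 100% = enzyme without compound and 0% = no enzyme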); conditions: purified IucA enzyme assay, absorbance (OD) read-out; stronger effect = lower value;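 tested at 8 µM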
# [2] = sensitizers of A549 cells to miR-34 induction, primary screen, imaging, A549 dox-inducible miR-34, nuclei and caspase counts (AID 1347080;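 active means compounds whose cell count with miR-34 switched on is under 0.7 times the count with it off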); conditions: A549 miR-34 inducible, Hoechst nuclei count, 48 h
# [3] = viability rescue of complex I mutant cybrids, primary screen, cell-based, galactose medium, ATP luminescence (AID 1645843); conditions: complex I mutant cybrid cells, 72 h, stronger effect = higher value;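 further: positive z means more ATP and so rescue of galactose-driven cybrid death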
# [4] = stronger effect = lower value, cell number ratio, induced over uninduced
# [5] = measured here: relative caspase fold change +Dox/-Dox
# [6] = measured here: total cells with miR-34 induction, stronger effect = lower value
# [7] = measured here: total cells without miR-34 induction
Structure (SMILES),remaining activity [1],"fold change [2, 4]","fold change [2, 5]","cell count [2, 6]","cell count [2, 7]",z-score [3]
OC(CN1CCNCC1)Cn1c2ccc(Br)cc2c2cc(Br)ccc21 (centres undefined),103% (inactive),1.43 (inactive),0.602,284,198,-0.705 (inactive)
NC(C(=O)O)c1ccc(C(=O)O)c(O)c1 (centres undefined),93.9% (inactive),0.966 (inactive),1.12,9030,9350,-0.31 (inactive)
COC(=O)[C@H](Cc1ccc([N+](=O)[O-])cc1)NC(=O)c1cccc2ccccc12,101% (inactive),0.968 (inactive),0.966,9700,10000,-0.13 (inactive)
N=C(N)c1ccc(N2CCN(C3CCN(CC(=O)O)CC3)CC2)cc1,115% (inactive),1 (inactive),0.72,9390,9350,-0.165 (inactive)
Cc1cc(C(=O)O)sc1C(N)C(=O)O (centres undefined),83.4% (inactive),0.995 (inactive),1.22,8770,8820,0.285 (inactive)
CN1c2cc3c(cc2N=C(c2ccc(C(=O)O)cc2)c2ccccc21)C(C)(C)CCC3(C)C,106% (inactive),0.924 (inactive),2,7660,8280,-0.495 (inactive)
CC(C)(C)n1nc(-c2cccc3ccccc23)c2c(N)ncnc21,117% (inactive),0.947 (inactive),1.81,3180,3350,-0.105 (inactive)
COc1ccc2cccc(N3CCN(CCNC(=O)c4ccc(F)cc4)CC3)c2c1,104% (inactive),0.924 (inactive),0.854,7720,8360,-0.77 (inactive)
CC#CCOC(=O)C1=CCCN(C)C1,109% (inactive),0.936 (inactive),0.732,8580,9170,-0.46 (inactive)
CCCc1c(OCC(O)COc2ccc3c(=O)cc(C(=O)O)oc3c2CCC)ccc(C(C)=O)c1O (centres undefined),110% (inactive),0.998 (inactive),0.8,8250,8260,3.91 (active)
O=C(NCCCN1CCC2(CC1)OCc1ccccc12)[C@H]1CCCN1Cc1ccccc1,123% (inactive),0.953 (inactive),1.86,7790,8180,-0.88 (inactive)
O=c1[nH]c2cc(Cl)ccc2c(O)c1-c1cccc(Oc2ccccc2)c1,103% (inactive),0.963 (inactive),0.827,8760,9100,0.335 (inactive)
O=[N+]([O-])c1cc2nc(O)c(O)nc2cc1[N+](=O)[O-],103% (inactive),0.896 (inactive),1.68,8310,9280,-0.355 (inactive)
Cc1nc2c(c(=O)[nH]1)CSCC2,100% (inactive),0.983 (inactive),1.6,9080,9230,-0.035 (inactive)
C/C=C1/C(=O)C[C@H]2[C@@H]3CCC4=CC(=O)CC[C@]4(C)[C@H]3CC[C@]12C,104% (inactive),0.844 (inactive),3.69,6570,7790,-0.33 (inactive)
CC(C)NCCN(C(C)C)S(=O)(=O)c1ccc(Cl)cc1Cl,113% (inactive),0.946 (inactive),1.35,9040,9560,-0.215 (inactive)
N#Cc1ccccc1OCC(O)CNCCNC(=O)Nc1ccccc1 (centres undefined),118% (inactive),0.847 (inactive),1.36,8970,10600,-0.64 (inactive)
CCS(=O)(=O)N(C)[C@H]1c2cc(C#N)ccc2OC(C)(C)[C@@H]1O (racemic),119% (inactive),0.884 (inactive),1.36,9180,10400,0.85 (inactive)
CN1CCN(C2=Cc3ccccc3Oc3ccc(Cl)cc32)CC1,104% (inactive),0.963 (inactive),0.764,6800,7060,-0.9 (inactive)

# Reference: PubChem BioAssay
